Screens from PubChem BioAssay.
ANO1 activ: activates or potentiates the mouse TMEM16A chloride channel | Q8BHY3 | HEK293 TMEM16A/YFP-H148Q/I152L, iodide quench fluorescence; active compounds read low | B-score at 10 µM | hit rate 0.3% among 340,000 | AID 623877;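 active = fluorescence-ratio B-score plate-corrected deviation score at least 3 library SD below zero, with starting fluorescence score within 5 deviations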;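 note: channel opened by trigger with iodide after compound preincubation; score built on the fluorescence ratio of max minus min over baseline; more negative score means more quench and so TMEM16A activation or potentiation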
KCNK3 block: human KCNK3 channel inhibition, primary screen | CHO-KCNK3 thallium flux, FluxOR fluorescence; active compounds read low | B-score at 10 µM | O14649 | hit rate 0.84% among 340,000;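 active = B-score under library mean minus 4 SD, starting fluorescence ratio at most library mean plus 5 SD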;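 note: more negative B-score means stronger inhibition of thallium flux through KCNK3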
KCNK9 block: blocks the human KCNK9 two-pore domain potassium channel | hit rate 1.2% among 310,000 | HEK293 KCNK9, FluxOR thallium flux fluorescence; active compounds read low | B-score at 10 µM | AID 488922 | Q9NPC2;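 active = ratio B-score over 3 SD below the library mean, with starting fluorescence within 5 SD of its mean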;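 note: negative B-score means less thallium flux so channel inhibition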
Kir21 inh: blocks the mouse Kir2.1 inward-rectifier potassium channel; HEK293-Kir2.1, FluxOR thallium flux fluorescence; active compounds read low; hit rate 0.85% among 310,000; B-score at 10 µM; P35561;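 active = fluorescence ratio B-score at or below minus 3 SD of library scores, with starting-brightness B-score within 2 SD, cut at about -4.2 in these data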;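 note: channel flux triggered by added potassium and thallium sulfate stimulus; B-score of peak minus minimum fluorescence over baseline after thallium stimulus; more negative B-score means stronger Kir2.1 block with less thallium influx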
Target sequence (P35561 whole entry, looked up): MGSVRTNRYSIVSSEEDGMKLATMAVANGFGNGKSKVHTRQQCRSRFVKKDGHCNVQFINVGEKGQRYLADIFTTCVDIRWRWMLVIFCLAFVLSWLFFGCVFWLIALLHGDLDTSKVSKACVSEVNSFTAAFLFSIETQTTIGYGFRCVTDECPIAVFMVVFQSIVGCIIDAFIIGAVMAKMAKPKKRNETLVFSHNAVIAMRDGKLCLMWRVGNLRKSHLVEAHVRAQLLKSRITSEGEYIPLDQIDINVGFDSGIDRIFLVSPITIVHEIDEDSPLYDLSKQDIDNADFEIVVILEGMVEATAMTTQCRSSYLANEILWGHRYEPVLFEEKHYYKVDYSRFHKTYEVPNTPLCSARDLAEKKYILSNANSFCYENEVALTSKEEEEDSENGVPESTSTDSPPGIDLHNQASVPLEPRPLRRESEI
TMEM16A inh: mouse TMEM16A channel inhibition, primary screen; hit rate 1.2% among 310,000; HEK293 TMEM16A/YFP iodide influx fluorescence, ionomycin; Q8BHY3; normalized B-score (activity score, 25-100; higher = stronger inhibition) at 10 µM; AID 588511;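 active = ratio plate-corrected score three or more library SD toward inhibition, starting fluorescence score within five deviations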;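 note: score derived from kinetic fluorescence span divided by baseline fluorescence per well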
The depositor's hits bear a star; i = inactive; x = no result shown. This is a sample that favours compounds with a hit; in the whole collection about 3.5% have one here.

SMILES | ANO1 activ | KCNK3 block | KCNK9 block | Kir21 inh | TMEM16A inh
CCC(=O)N(CCC(c1ccccc1)c1ccco1)Cc1cccs1 (configuration not stated) | i | i | -14* | -7.4* | i
COc1ccc(S(=O)(=O)N(C)c2ccccc2)c2cccnc12 | i | i | i | -5.1* | i
CCCN(CCC)C(=O)CC(c1ccccc1)C1CCOC(C)(C)C1 (configuration not stated) | i | i | i | -0.59 | i
CCCCCc1ccc(OCCCC[n+]2cccc(C)c2)c(CCCCC)c1 | i | i | -7.5* | -5.1* | 100*
Cn1nc(C(F)(F)F)c(CO)c1Sc1ccc(F)cc1 | i | i | i | -0.47 | i
CCN(CC)S(=O)(=O)c1ccc(Cl)c(C(=O)N2CCc3ccccc32)c1 | i | i | x | x | i
Cc1ccc(CN(CC(O)COc2cccc3[nH]cc(C)c23)C(C)(C)C)cc1 (configuration not stated) | i | i | i | -1.9 | i
Cn1c(-c2c(N)n(C3CCCC3)c3nc4ccccc4nc23)nc2ccccc21 | i | -11* | i | 2.9 | i
Cc1ccc(S(=O)(=O)Nc2ccccc2C(=O)N2CCN(C)CC2)cc1 | i | i | i | -0.53 | i
CC(C)N1CCC(=O)NC1=O | i | i | x | x | x
O=C(c1ccco1)N(CCC(c1ccccc1)c1ccco1)Cc1ccccc1 (configuration not stated) | i | i | -7.2* | -1 | i
Cc1[nH]c2ccccc2c1CCN(Cc1cccnc1)C(=S)Nc1cccc(F)c1 | i | i | -7.5* | -1.1 | i
CCOC(=O)C1=C(COC(=O)c2cc(S(=O)(=O)N3CCOCC3)ccc2F)NC(=O)NC1C (configuration not stated) | i | i | x | x | x
O=C(Nc1ccccc1)c1nnsc1S(=O)c1ccc(Cl)cc1 (configuration not stated) | -9.3* | i | i | 0 | i
Cc1cc(OCc2nc(-c3ccncc3)no2)cc(C)c1Cl | i | i | i | -0.01 | i
NC(N)=N/N=C/c1ccc(OS(=O)(=O)c2ccccc2)cc1 | i | i | i | -10* | i
CC(=O)NC(c1ccccc1)c1c(O)ccc2ccccc12 (configuration not stated) | -6.5* | i | i | 0.44 | i
COc1ccc(S(=O)(=O)N2CCN(C(=O)c3cc4c(s3)CCCC4)CC2)cc1 | -34* | i | x | x | x
COc1ccc(CCNc2nc(-c3ccccn3)cs2)cc1OC | -6.2* | i | i | 0.39 | i
Cc1cc(NS(=O)(=O)c2ccccc2)c(C)c(Cl)c1O | i | i | i | -5.8* | i
COc1ccc(/C=C/C(O)=C2/C(=O)NC3(C)CC2c2ccccc2O3)c(OC)c1OC (configuration not stated) | i | i | i | -1.5 | i
Oc1ccccc1CNc1cccc2cccnc12 | i | i | -7.3* | -1.2 | i
COc1ccc(NC2CCCN(C(=O)c3csc(C(C)C)n3)C2)cc1 (configuration not stated) | i | i | i | -1.8 | i
Cc1cc(C)c(C#N)c(SCc2ccccc2F)n1 | i | i | i | -2.7 | 25*
C/C(=N\NC(=O)c1c(Cl)c(C)nn1C)c1ccc(NC(=O)c2ccncc2)cc1 | i | i | i | -0.37 | i
SMILES | ANO1 activ | KCNK3 block | KCNK9 block | Kir21 inh | TMEM16A inh
N#Cc1cn(CCOc2ccccc2F)c2ccccc12 | i | i | -7.5* | -1.2 | i
Cc1ccc(S(=O)(=O)N(C)C)cc1NC(=O)CSc1nc2ccccc2c(=O)n1CC1CCCO1 (configuration not stated) | i | i | i | -1.1 | i
CCCCCC(=O)N1CC2(CC)CN(C(=O)CCCCC)CC(CC)(C1)C2=O | i | i | i | -0.5 | i
O=C(Nc1ccc(C(=O)Oc2ccccc2)c(O)c1)c1ccco1 | i | i | -7.2* | 0.86 | i
CCOc1cc(C)c(Cl)cc1S(=O)(=O)N(C)C | i | i | -7.5* | -0.53 | i
CC(OC(=O)CCCOc1ccccc1)C(=O)NC(N)=O (configuration not stated) | i | i | i | -0.34 | i
CCOc1cc(/C=N/NC(=O)CN2CCCCC2)ccc1OCc1cccc(Cl)c1 | i | i | i | -4.7* | i
CC(C)NC(=O)c1ccc(CN2CCc3ccccc3C2)cc1 | i | i | i | -0.07 | i
C[C@H](CO)N1C[C@H](C)[C@@H](CN(C)C(=O)Nc2ccccc2)Oc2ccc(NC(=O)Nc3ccccc3)cc2C1=O | x | i | x | x | x
CC(C)Cn1c(N)c(C(=O)COC(=O)c2c(O)c(Cl)cc(Cl)c2Cl)c(=O)n(C)c1=O | i | -10* | x | x | x
Cn1c(SCC#N)nc2ccccc2c1=O | i | i | i | -0.28 | i
COc1ccccc1CCNC(=O)COc1cccc2c1OC(C)(C)C2 | i | i | i | -6.4* | i
O=C(NC(NNc1ccc([N+](=O)[O-])cc1)(C(F)(F)F)C(F)(F)F)c1ccc(F)cc1 | i | i | i | -0.87 | 100*
Cc1onc(-c2c(F)cccc2Cl)c1C(O)c1ccc(F)cc1 (configuration not stated) | i | i | i | -4.4* | i
CN1C(=O)C(Cc2cnc[nH]2)NC1=S (configuration not stated) | i | i | i | -1.7 | i
COc1ccc(C(C)=O)cc1Cn1cnc2c(cnn2C)c1=O | i | i | i | -2.3 | i
CCCCNC(=S)Nc1ccc([N+](=O)[O-])cc1 | i | i | i | -2 | 100*
CCOc1cc(C(c2c(C)[nH][nH]c2=O)c2c(C)[nH][nH]c2=O)ccc1OC(=O)c1cccc([N+](=O)[O-])c1 | i | i | i | 0.44 | i
O=C(Cc1coc2cc3c(cc12)CCC3)NCC1(N2CCCCC2)CCCCC1 | i | i | i | -4.7* | i
C#CCOCCOCCOCCNc1nc(N2CCN(C(=O)CCCCCCCCCCNC(=O)[C@H]([C@@H](C)CC)n3cc(CCCCN=C(N)N)nn3)CC2)nc(N2CCN(C(=O)CCCCCCCCCCNC(=O)[C@H](CCCCN)n3cc(C[C@@H](C)CC)nn3)CC2)n1 | x | x | x | x | i
COc1ccc(C(C)=O)cc1COC(=O)CSCC(=O)Nc1ccc(C)cc1 | i | i | i | -1.8 | i
COc1ccc(-c2cnc(N)nc2-c2ccc(OC)cc2O)cc1 | -17* | i | i | 0.02 | i
CCc1nn(CC(=O)NCCCN2CCc3ccccc3C2)c(=O)c2cc3sccc3n12 | i | i | i | -1.4 | 100*
CCOC(=O)C1(Cc2ccccc2C#N)CCCCC1=O (configuration not stated) | i | i | x | x | x
